# Measurements as given in PubChem BioAssay (NCATS).
# Records with an inconclusive call do not appear. Calls of active or inactive are those of the source. Unless noted, calls follow the shape of the full dose curve.
# Biological target: Glucocorticoid receptor (Homo sapiens) (UniProt P04150)
# Experiment: GR-EFC Redistribution (AID 451); also: potency is read from the fitted curve at half-maximal effect
# Details: CHO-K1 GR-EFC translocation, beta-gal luminescence, 2 h
# Method in brief: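 CHO-K1 cells stably expressing nuclear-localized β-gal enzyme acceptor and GR fused C-terminally to the enzyme donor fragment; ligand-driven nuclear translocation restores β-gal by complementation. Compounds titrated up to 46 uM final, 2 h at 37 °C; luminescence read.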
# Chain of Glucocorticoid receptor (Homo sapiens) (P04150 whole entry, looked up): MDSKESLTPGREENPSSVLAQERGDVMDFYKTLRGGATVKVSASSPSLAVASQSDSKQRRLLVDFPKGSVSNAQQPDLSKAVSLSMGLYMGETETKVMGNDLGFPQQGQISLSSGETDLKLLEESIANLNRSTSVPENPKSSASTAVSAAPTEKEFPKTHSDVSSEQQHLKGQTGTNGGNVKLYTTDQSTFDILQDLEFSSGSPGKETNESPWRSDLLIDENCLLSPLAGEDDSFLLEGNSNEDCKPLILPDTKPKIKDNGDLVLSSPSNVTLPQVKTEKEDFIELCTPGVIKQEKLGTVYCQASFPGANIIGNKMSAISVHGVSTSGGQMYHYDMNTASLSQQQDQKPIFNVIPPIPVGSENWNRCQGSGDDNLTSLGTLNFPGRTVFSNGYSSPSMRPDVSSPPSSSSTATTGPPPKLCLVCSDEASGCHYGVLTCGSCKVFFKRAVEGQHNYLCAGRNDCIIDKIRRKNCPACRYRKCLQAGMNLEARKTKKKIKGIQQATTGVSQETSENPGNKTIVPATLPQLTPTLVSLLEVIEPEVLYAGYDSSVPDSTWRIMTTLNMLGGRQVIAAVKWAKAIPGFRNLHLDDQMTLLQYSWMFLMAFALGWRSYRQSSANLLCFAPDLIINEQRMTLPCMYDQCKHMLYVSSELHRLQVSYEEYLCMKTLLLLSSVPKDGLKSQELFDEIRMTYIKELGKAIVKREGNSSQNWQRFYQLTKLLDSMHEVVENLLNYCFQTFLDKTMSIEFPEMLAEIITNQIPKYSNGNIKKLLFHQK
row,SMILES,Potency
1,OC[C@@H](O)COc1cccc2ccccc12,> 46 µM (inactive)
2,O=C(c1ccc2c(c1)OCO2)N1CCCCC1,> 46 µM (inactive)
3,CC(C)(C)Cn1nc(-c2ccc(Cl)cc2)c2c(N)ncnc21,> 46 µM (inactive)
4,Fc1ccc([C@H]2CCNC[C@H]2COc2ccc3c(c2)OCO3)cc1,> 46 µM (inactive)
5,C[C@H](O)CO[C@H]1[C@H]2O[C@H]3[C@H](O)[C@@H](O)[C@@H](O[C@H]4[C@H](O)[C@@H](O)[C@@H](O[C@H]5[C@H](O)[C@@H](O)[C@@H](O[C@H]6[C@H](O)[C@@H](OC[C@H](C)O)[C@@H](O[C@H]7[C@H](O)[C@@H](OC[C@H](C)O)[C@@H](O[C@H]8[C@H](O)[C@@H](O)[C@@H](O[C@@H]([C@@H]1O)[C@@H](CO)O2)O[C@@H]8CO)O[C@@H]7CO)O[C@@H]6CO)O[C@@H]5CO)O[C@@H]4CO)O[C@@H]3CO,> 46 µM (inactive)
6,C[C@@H]1c2ccccc2CN1CC1=NCCN1,> 46 µM (inactive)
7,Cc1cc(Cn2cnc3c2C[C@@H](C(=O)O)N(C(=O)C(c2ccccc2)c2ccccc2)C3)ccc1N(C)C,> 46 µM (inactive)
8,COc1cc(OC)c(C(=O)CCCCN2CCC3(CC2)NC(=O)NC3=O)cc1NS(=O)(=O)c1ccc(C(F)(F)F)cc1,> 46 µM (inactive)
9,O=C1C(=O)N(Cc2ccc(Cl)c(Cl)c2)c2ccccc21,> 46 µM (inactive)
10,COCCNC(=O)COc1ccc(OCCNC[C@@H](O)COc2ccccc2)cc1,> 46 µM (inactive)
11,CCOC(OCC)P(=O)(O)CCCNCc1ccc(Cl)c(Cl)c1,> 46 µM (inactive)
12,CCCCC(=O)NCCc1c(Cc2ccccc2)[nH]c2ccccc12,> 46 µM (inactive)
13,C[C@@H]1Nc2ccc(Cl)cc2S(=O)(=O)N1,> 46 µM (inactive)
14,CSc1nc(NC2CCCC2)c([N+](=O)[O-])c(NC2CCCC2)n1,> 46 µM (inactive)
15,NCCCNCCCCN(CCCN)/[N+]([O-])=N/O,> 46 µM (inactive)
16,CCCCCCCC(=O)O[C@H](CC(=O)O)C[N+](C)(C)C,> 46 µM (inactive)

row,SMILES,Potency
1,COC(=O)/C=C\c1cc(O)ccc1O,> 46 µM (inactive)
2,CCCCCCCCCCCCC(=O)N1CCCC[C@H]1CNC(=O)[C@@H](N)CCCCN,> 46 µM (inactive)
3,CCOC(=O)C1=C(C)NC(c2ccccc2)=C(C(=O)OCc2ccc([N+](=O)[O-])cc2)[C@@H]1C#Cc1ccccc1,> 46 µM (inactive)
4,CC(=O)[C@H](CC(C)C)NC(=O)[C@@H](CC(C)C)NC(=O)[C@H](CC(C)C)NC(=O)OCc1ccccc1,> 46 µM (inactive)
5,CC(=O)OCCNC(=O)c1cccnc1,> 46 µM (inactive)
6,CS(=O)(=O)Nc1ccc([N+](=O)[O-])cc1OC1CCCCC1,> 46 µM (inactive)
7,COc1cccc(C=NC=Nc2cccc(OC)c2)c1,> 46 µM (inactive)
8,CC#CCOC(=O)C1=CCCN(C)C1,> 46 µM (inactive)
9,NCCCCNS(=O)(=O)c1ccc2c(Cl)cccc2c1,> 46 µM (inactive)
10,C[C@](O)(C(=O)Nc1ccc(S(=O)(=O)c2ccccc2)cc1)C(F)(F)F,> 46 µM (inactive)
11,CCCCC#Cc1nc(NC)c2ncn([C@@H]3O[C@@H](CO)[C@H](O)[C@H]3O)c2n1,> 46 µM (inactive)
12,O=C(O)CC/C=C\C[C@@H]1CO[C@H](c2ccccc2Cl)O[C@@H]1c1ccccc1O,> 46 µM (inactive)
13,Cc1ccc(-c2nn(CC(C)(C)C)c3ncnc(N)c23)cc1,> 46 µM (inactive)
14,Cc1noc(NS(=O)(=O)c2cccc3c(N(C)C)cccc23)c1C,> 46 µM (inactive)
15,O=c1nc2ccccc2c2n1C[C@H](CN1CCN(c3ccccc3)CC1)N2,> 46 µM (inactive)

# Biological target: Mitogen-activated protein kinase 10 (Mus musculus) (UniProt Q61831)
# Experiment: JNK3 AlphaScreen Assay (AID 530; active = well fitted curve in either direction with a large enough effect, not every such curve was filed as active;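 also: kinase came from lysate of stimulated human HepG2 cells; signal reports phosphorylation of biotinylated GST-cJun 1-79 at Ser73 with 10 µM ATP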)
# Details: JNK3 lysate, c-Jun phosphorylation; series mostly up to 57.1 µM
# Method in brief: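 Inhibitors reduce antibody binding to phosphorylated biotin-cJun, lowering AlphaScreen luminescence. Lysates from HepG2 cells pre-activated by IL-1beta plus TNF-alpha supplied JNK3; compounds were titrated.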
row,SMILES,Potency
1,OC[C@@H](O)COc1cccc2ccccc12,inactive
2,O=C(c1ccc2c(c1)OCO2)N1CCCCC1,inactive
3,Fc1ccc([C@H]2CCNC[C@H]2COc2ccc3c(c2)OCO3)cc1,inactive
4,CCCn1c(=O)c2[nH]c(-c3ccccc3)nc2n(CCC)c1=O,inactive
5,C[C@H](O)CO[C@H]1[C@H]2O[C@H]3[C@H](O)[C@@H](O)[C@@H](O[C@H]4[C@H](O)[C@@H](O)[C@@H](O[C@H]5[C@H](O)[C@@H](O)[C@@H](O[C@H]6[C@H](O)[C@@H](OC[C@H](C)O)[C@@H](O[C@H]7[C@H](O)[C@@H](OC[C@H](C)O)[C@@H](O[C@H]8[C@H](O)[C@@H](O)[C@@H](O[C@@H]([C@@H]1O)[C@@H](CO)O2)O[C@@H]8CO)O[C@@H]7CO)O[C@@H]6CO)O[C@@H]5CO)O[C@@H]4CO)O[C@@H]3CO,inactive
6,C[C@@H]1c2ccccc2CN1CC1=NCCN1,inactive
7,Cc1cc(Cn2cnc3c2C[C@@H](C(=O)O)N(C(=O)C(c2ccccc2)c2ccccc2)C3)ccc1N(C)C,inactive
8,CCCn1c(=O)[nH]c2nc(-c3ccc(S(=O)(=O)O)cc3)[nH]c2c1=O,inactive
9,COCCNC(=O)COc1ccc(OCCNC[C@@H](O)COc2ccccc2)cc1,inactive
10,CCOC(OCC)P(=O)(O)CCCNCc1ccc(Cl)c(Cl)c1,inactive
11,CCCCC(=O)NCCc1c(Cc2ccccc2)[nH]c2ccccc12,inactive
12,C[C@@H]1Nc2ccc(Cl)cc2S(=O)(=O)N1,inactive
13,CSc1nc(NC2CCCC2)c([N+](=O)[O-])c(NC2CCCC2)n1,inactive
14,NCCCNCCCCN(CCCN)/[N+]([O-])=N/O,inactive
15,CCCCCCCC(=O)O[C@H](CC(=O)O)C[N+](C)(C)C,inactive
16,COC(=O)/C=C\c1cc(O)ccc1O,inactive
17,CCOC(=O)C1=C(C)NC(c2ccccc2)=C(C(=O)OCc2ccc([N+](=O)[O-])cc2)[C@@H]1C#Cc1ccccc1,inactive
18,CC(=O)[C@H](CC(C)C)NC(=O)[C@@H](CC(C)C)NC(=O)[C@H](CC(C)C)NC(=O)OCc1ccccc1,inactive
19,NS(=O)(=O)c1cccc2c1c([N+](=O)[O-])cc1[nH]c(=O)c(=O)[nH]c12,inactive
20,CC(=O)OCCNC(=O)c1cccnc1,inactive
21,c1ccc2cc(C3=NCCN3)ncc2c1,inactive
22,CC#CCOC(=O)C1=CCCN(C)C1,inactive
23,NCCCCNS(=O)(=O)c1ccc2c(Cl)cccc2c1,inactive
24,C[C@](O)(C(=O)Nc1ccc(S(=O)(=O)c2ccccc2)cc1)C(F)(F)F,inactive
25,CCCCC#Cc1nc(NC)c2ncn([C@@H]3O[C@@H](CO)[C@H](O)[C@H]3O)c2n1,inactive
26,O=C(O)CC/C=C\C[C@@H]1CO[C@H](c2ccccc2Cl)O[C@@H]1c1ccccc1O,inactive
27,Cc1ccc(-c2nn(CC(C)(C)C)c3ncnc(N)c23)cc1,inactive
28,Cc1noc(NS(=O)(=O)c2cccc3c(N(C)C)cccc23)c1C,inactive
29,O=c1nc2ccccc2c2n1C[C@H](CN1CCN(c3ccccc3)CC1)N2,inactive
